# Assay outcomes: PubChem, several laboratories
# 697 NFkB inh: inhibitors of the PMA/ionomycin-induced NF-kB reporter in 697 B cells. inhibition, % at 4 µM. 0.33% of 330,000 active. 697 B-cell NF-kB luciferase reporter, 16 h; in the data active = inhibition above about 35%
# Gli-Sufu antag: Gli-Sufu pathway antagonism; inhibition, % at 5 µM; Sufu-KO-LIGHT fibroblasts, Gli luciferase reporter luminescence; AID 588413; 0.74% of 340,000 active;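 active = inhibition above about 55%, limit read from the data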;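 note: 0% = DMSO-treated cells and 100% = wells with medium but no cells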
# Jurkat NFkB inh: inhibitors of the PMA/ionomycin-induced NF-kB reporter in Jurkat cells. inhibition, % at 4 µM. PMA/ionomycin-induced NF-kB luciferase reporter, luminescence. AID 435003. 0.53% of 330,000 active; in the data active = inhibition above about 50%
# aSyn 5UTR inh: MLPCN primary screen, SNCA 5' untranslated region; alpha-synuclein 5'UTR reporter, inhibitor activity; inhibition, % (tested at 7.5 µM); 0.82% of 300,000 active; AID 1813; in the data active = inhibition above about 60%;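 note: H4 neuroglioblastoma cells stably carrying SNCA 5'UTR luciferase fusion; 0% = DMSO wells and 100% = positive control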
# Mdm2-MdmX inh: inhibitors of human Mdm2/MdmX interaction; SaOS-2 split-luciferase Mdm2/MdmX complementation, luminescence; inhibition, % at 8 µM; 3% of 330,000 active; AID 485346;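 active = inhibition of at least 50% at 8 µM in the primary screen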
# CSC inhib: blocks cancer stem cells; cancer stem cell-like cells viability, luminescence; inhibition, % at 7.5 µM; 1.1% of 300,000 active; in the data active = inhibition above about 75%; tested in HMLE shEcad cells
# Mdm2-MdmX conf: human Mdm2/MdmX binding inhibition, confirmed; AID 489028; inhibition, % at 8 µM; 55% of 10,000 active; luminescent assay; shares compounds with Mdm2-MdmX inh; in the data active = inhibition above about 40%
# Full FLuc ctr: full-length luciferase inhibition in Mdm2/MdmX counter-screen | shares compounds with Mdm2-MdmX inh | SaOS-2 full-length luciferase counterscreen, luminescence | inhibition, % at 8 µM | 77% of 6,200 active;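 active = mean inhibition at 8 µM reaching about 37%, which flags the compound as non-specific, limit read from the data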;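 note: p53-null SaOS-2 cells with luciferase driven by a doxycycline-inducible promoter; compound on cells about two nights before reading with doxycycline added after day one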
# * hit, by the source's call; nt = no result given. Only some compounds are listed: those with a hit (about 4.5% of all), similar ones and a draw of the others.
SMILES,697 NFkB inh,Gli-Sufu antag,Jurkat NFkB inh,aSyn 5UTR inh,Mdm2-MdmX inh,CSC inhib,Mdm2-MdmX conf,others
Brc1ccc(N=C(c2ccccc2)c2ccncc2)cc1,-12,-4,12,-22,-8,-10,nt,
Cc1nnc(SCC(=O)NC2CCCC2)n1-c1ccccc1,7,-5,-8,nt,15,nt,nt,
Cc1ccc(C(=O)NCC(=O)OCCOc2ccccc2Cl)cc1,-26,-6,-23,-36,-3,5,nt,
O=C(Nc1ccc2c(c1)CN(Cc1ccc(CO)o1)CC2)c1ccc(C(F)(F)F)cc1,-30,1,0,-21,26,6,nt,
Cc1ccc(NC(=O)Nc2ccc(F)c(Cl)c2)cc1,-118,-91,-89,-165,-21,12,nt,
O=C(CSc1ccccn1)Nc1nc2ccc(Br)cc2s1,15,-9,-17,-50,8,-4,nt,
O=C(NNC(=O)c1cccnc1SCc1cccc([N+](=O)[O-])c1)c1ccccn1,-37,45,-5,103*,55*,nt,79*,Full FLuc ctr=21
COc1ccc(NC(=O)c2ccc3nc(C)sc3c2)cc1,-43,5,-31,-124,-28,-2,nt,
C[C@]12c3[nH]c4ccc(Cl)cc4c3CCN1C(=O)[C@@H](CC(=O)NCCC1=CCCCC1)C[C@@H]2C(=O)N1CCOCC1,19,-1,nt,nt,35,nt,nt,
O=C(CC(c1ccccc1)c1cc(Br)ccc1O)NCCN1CCOCC1 (stereo not drawn),15,6,2,4,30,-9,nt,
COc1ccc(-c2nc3c(c(SCC(=O)N4CCOCC4)n2)Cc2c(CO)cnc(C)c2O3)cc1,32,21,8,-16,58*,8,28,
COc1ccc(Sc2ccc(-c3nc4cnccn4c3NC3CCCCC3)cc2OC)cc1,-20,5,-5,nt,85*,104*,-4,
C[C@@H]1CN([C@@H](C)CO)C(=O)c2cc(NC(=O)Nc3ccc4c(c3)OCO4)ccc2O[C@H]1CN(C)S(=O)(=O)c1cn(C)cn1,9,-2,5,nt,16,nt,nt,
CC(=O)c1sc(NC(=O)C2(F)C(F)(F)C(F)(F)C(F)(F)C(F)(F)C2(F)F)nc1C,11,75*,-23,48,93*,-11,85*,Full FLuc ctr=29
CCOc1ccc2nc(N/C(N)=N/C(=S)Nc3ccc(C)c(C)c3)nc(C)c2c1,-34,-4,30,15,25,55,nt,
COC(=O)c1c(-c2ccc(OC)cc2)oc2ccc(-c3ccc(OC)nc3)cc12,-10,0,2,14,82*,28,57*,Full FLuc ctr=45*
N/C(=N\OC(=O)c1cccc(Br)c1)c1ccc(Br)cc1,-36,-12,-40,-96,-37,-18,nt,
COc1ccccc1C(=O)Nc1ccccc1SC(=O)c1ccccc1OC,-95,43,-27,-112,63*,58,40,Full FLuc ctr=90*
COc1ccc(-c2oc3ccc(-c4ccc(OC)nc4)cc3c2C#CC2(O)CCCCC2)cc1,-11,-6,-8,19,64*,nt,31,
CC(=O)N1c2ccc(S(=O)(=O)N3CCC(C(=O)Nc4cccc(C)c4)CC3)cc2CC1C (stereo not drawn),-7,5,14,34,-11,-5,nt,
CC(C)C[C@@H]1NC(=O)[C@H](Cc2ccccc2)N(C)C(=O)[C@H](C)NC(=O)c2ccccc2NC(=O)[C@H](Cc2ccc(O)cc2)N(C)C1=O,21,11,41,26,75*,-8,57*,Full FLuc ctr=71*
O=[N+]([O-])c1cccc(CSC2=NCCN2S(=O)(=O)c2ccccc2)c1,-51,11,16,22,21,-6,nt,
Cc1cc(N2CCC(C)CC2)n2nc(C)c(-c3ccccc3)c2n1,-31,-9,-21,-10,31,53,nt,
COc1ccc(S(=O)(=O)N2CCN(C(=O)c3ccc([N+](=O)[O-])o3)CC2)cc1,9,-34,22,-78,15,1,nt,
O=C1N[C@@H](Cc2c[nH]c3ccccc23)COC(=O)[C@@H](Cc2ccc(F)cc2)CC/C=C/C[C@@H]1CC(=O)N(CCO)Cc1ccccc1,-11,-6,-6,nt,59*,nt,32,
SMILES,697 NFkB inh,Gli-Sufu antag,Jurkat NFkB inh,aSyn 5UTR inh,Mdm2-MdmX inh,CSC inhib,Mdm2-MdmX conf,others
CC(=O)c1ccc(NC(=O)CSc2nc(C3CC3)nc3ccccc23)cc1,-11,-11,16,-1,64*,16,39,
CCCCOC(=O)Nc1cccc(C(C)=O)c1,-6,-20,-15,-59,3,-3,nt,
CCCc1nc(SCC(=O)c2ccc(F)cc2)c2ccccc2n1,-5,-3,-15,-25,14,41,nt,
O=C1COc2ccc(C(=O)CSc3nc4ccccc4c(=O)n3-c3ccc(Cl)c(Cl)c3)cc2N1,-12,8,2,26,98*,-4,24,
Cc1cccc(C)c1OCCNC(=O)CCC(=O)c1ccccc1,-17,-3,12,-7,15,-6,nt,
COc1ccc(C(=O)Nc2ccc(NC(=O)c3ccccc3)cc2)cc1S(=O)(=O)N1CCOCC1,11,-7,33,9,86*,-6,-5,
COc1ccc(NC(=O)CSc2nc(C3CC3)nc3ccccc23)cc1,-6,-41,4,-33,60*,nt,39,
Nc1[nH]n2c(=O)c3c(nc2c1N=Nc1ccccc1)CCCC3,-4,31,-6,15,47,nt,nt,
N#CC1(c2ccc(NC(=O)c3ccccc3)cc2)CCCC1,nt,nt,nt,-89,nt,18,nt,
COc1cc2cc(C)c(SCC(=O)N3CCOCC3)nc2cc1OC,10,9,-14,17,11,-7,nt,
CC(=O)C(C(C)=O)c1c(Cl)c(O)c(O)c2c(C(=O)c3ccccc3)coc12,-3,2,5,-4,60*,71,34,
CN(C(=O)CSc1nc2ccccc2c(=O)n1C)C1CCS(=O)(=O)C1 (stereo not drawn),10,8,1,nt,37,-2,nt,
CC1(C)N=C(N)N=C(N)N1CCCCc1ccccc1,nt,8,nt,nt,nt,nt,nt,
COc1ccc(C(C[N+](=O)[O-])c2c(-c3ccccc3)cc3ccccn23)c(OC)c1 (stereo not drawn),1,19,-24,15,53*,-8,38,Full FLuc ctr=71*
O=C(Cn1c(NCCO)nc2ccccc21)Nc1cccc(S(=O)(=O)N2CCCC2)c1,-2,0,4,nt,18,6,nt,
CCc1ccc2[nH]c3nc(N/N=C/c4ccc(O)cc4O)nnc3c2c1,-15,7,50,31,58*,67,94*,Full FLuc ctr=29
CCN(CC)S(=O)(=O)c1cccc2cccnc12,7,1,6,-40,-11,-7,nt,
O=S1(=O)CCC(n2nccc2-c2ccccc2)C1 (stereo not drawn),-15,-28,-2,8,-27,-7,nt,
CC1CC(C)CN(CCCNC(=O)c2ccc3c(c2)N(Cc2ccccc2)C(=O)c2ccccc2S3=O)C1 (stereo not drawn),-46,26,-24,-54,64*,8,41*,Full FLuc ctr=69*
